Wnt bcat act – activators of Wnt/beta-catenin signaling; Wnt/beta-catenin reporter cell assay, activator, plate reader; 300,000 compounds, 1.2% hits; AID 743398; activation, % at 9.35 µM; in the data active means activation above about 30%, passing the limit was not always enough; inconclusive means no clear call, values can overlap the other calls
Glyco luc inh – N-linked glycosylation inhibition. D54 ERlucT glycosylation luciferase reporter, 24 h; percent of 100 nM tunicamycin response. reporter increase, % at 12.5 µM. 360,000 compounds, 0.23% hits. AID 588692;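 active means mean luciferase reporter signal, scaled so untreated is 0 and the glycosylation-blocking control 100, at or above a set limit in every replicate; inconclusive means mean reaches the limit but not every replicate does; inactive means mean below the limit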;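 further: luciferase carries N-glycosylation sites so blocking glycosylation raises the light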
MITF TRPM1 HTS – activators of MITF-driven TRPM1 promoter activity in SK-MEL-5 cells; SK-MEL-5 TRPM1-promoter luciferase, 24 h; % of positive control, neutral wells = 0; activation, % at 12.5 µM; 300,000 compounds, 0.75% hits; AID 588334;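 active means mean activation of at least 80% with every replicate also reaching 80%; inconclusive means mean reaches 80% but some replicate falls short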
esBAF inh – SWI/SNF esBAF complex inhibition; reporter increase, % at 12.5 µM; 350,000 compounds, 2% hits; mouse ES cells, Bmi1-luciferase knock-in reporter, 24 h; 100% = twice the neutral-well signal; in the data active means activation above about 40%; inconclusive means no clear call, values can overlap the other calls;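 further: a rise in the Bmi1 reporter signal indicates esBAF inhibition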
Vif imaging – HIV Vif inhibition | HEK293T cells, Vif self-association by quenched fluorescence, imaging, 24 h | inhibition, % at 7.49 µM | 340,000 compounds, 0.35% hits | AID 602346; in the data active means inhibition above about 50%, passing the limit was not always enough; inconclusive means no clear call, values can overlap the other calls; inactive means below about 31%
PfHsp90 set2 – reduces growth (ATP signal) of yeast expressing P. falciparum Hsp90; S. cerevisiae expressing PfHsp90, BacTiter-Glo ATP, 48 h; yeast lacking PDR1 and PDR3 efflux regulators; inhibition, % at 9.4 µM; 310,000 compounds, 0.32% hits; AID 504621;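 active means every replicate shows inhibition above about 80%, whatever the replicate mean, limit read from the data; inconclusive means mean inhibition reaches the set limit but some replicate falls short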
Large screens that a line does not name were inactive. Compounds with a hit are over-represented: about 3% of the library has one in this group of screens.

O=C(c1ccc2c(c1)[nH]c(=S)n1c3ccccc3nc21)N1CCN(c2cccc(Cl)c2)CC1	none
O=C(CSc1ccccn1)Nc1ccc2c(c1)OCCO2	esBAF inh inconclusive
Cc1ccc(NC(=O)c2ccc3c(c2)CCN3S(C)(=O)=O)cc1	Wnt bcat act 45, esBAF inh 66 (no result: MITF TRPM1 HTS, PfHsp90 set2)
O=[N+]([O-])c1c(Nc2ccccn2)cc(Cl)c2nonc12	PfHsp90 set2 108 (no result: MITF TRPM1 HTS, esBAF inh)
CN(C)c1ccc(/C=N\NC(=O)c2cccc3cc[nH]c23)cc1	esBAF inh 54 (no result: MITF TRPM1 HTS)
Clc1ncnc2c1oc1ccccc12	Wnt bcat act 67, esBAF inh 52
CC(C)CN(C(=O)c1cccc(F)c1)c1c(N)n(CC(C)C)c(=O)[nH]c1=O	none (no result: MITF TRPM1 HTS)
COC(=O)c1ccc(N2C(=O)CC(N3CCC(O)(c4ccc(Br)cc4)CC3)C2=O)cc1 (stereo not given)	PfHsp90 set2 99.8 (no result: esBAF inh)
CCOc1cc(/C=C/c2nc3ccccc3c(=O)[nH]2)ccc1O	esBAF inh 71.0
CC(C)c1ccc(NC(=O)C(c2ccccc2)N2CC(=O)Nc3ccccc32)cc1 (stereo not given)	esBAF inh 65.8 (no result: MITF TRPM1 HTS)
CCN(CC)c1ccc(/C=N/N=C(N)N)c(O)c1	Vif imaging 65 (no result: esBAF inh)
Cn1cnc(S(=O)(=O)N[C@@H]2C=C[C@@H](CC(=O)NCC3CC3)O[C@@H]2CO)c1	none (no result: Wnt bcat act, Glyco luc inh, MITF TRPM1 HTS, Vif imaging, PfHsp90 set2)
Cc1ccc(-c2onc3ccc(C(=O)O)cc23)cc1	esBAF inh 50 (no result: MITF TRPM1 HTS)
Cc1ccccc1C(=O)Nc1ccc(N2CCN(C(=O)c3ccco3)CC2)cc1	none
CCOc1ccc(S(=O)(=O)Nc2cccc(C(=O)N(C)CC(=O)Nc3ccc(OC)cc3)c2)cc1	Vif imaging 72
Cc1cc(Br)cc2c(C(=O)Nc3c(C)n(C)n(-c4ccccc4)c3=O)cc(-c3cccs3)nc12	Glyco luc inh 40.8 (no result: Wnt bcat act, esBAF inh)
CC(=O)NC(NC(=S)Nc1ccc(S(N)(=O)=O)cc1)C(Cl)(Cl)Cl (stereo not given)	none
Cc1cc(C)c(S(=O)(=O)CCC(C)C)c(=O)[nH]1	none (no result: esBAF inh)
CCCc1nc2ccc(NC(C)=O)cc2c(=O)n1Cc1ccc(Cl)cc1	MITF TRPM1 HTS 82 (no result: esBAF inh)
COc1ccccc1OCC(=O)NCCC1=CCCCC1	none (no result: Wnt bcat act, esBAF inh)
CC(C)NC(=S)N/N=C/c1ccccc1[N+](=O)[O-]	none (no result: esBAF inh)
c1ccc(CNc2nc3ccccc3[nH]2)cc1	MITF TRPM1 HTS 83
Cn1nc(C(F)(F)F)cc1-c1ccc(S(N)(=O)=O)s1	esBAF inh 52
O=c1c2c3c(sc2nc2n1CCC2)CCCCC3	none (no result: esBAF inh)
O=C(/C=C/c1ccccc1)c1c[nH]c2ccccc12	Wnt bcat act 46.1
Cc1ccccc1Nc1ncc(C#N)c(N)n1	none (no result: MITF TRPM1 HTS, Vif imaging, PfHsp90 set2)
O=C(Nc1ccc(N2CCCC2)cc1)c1cc2ccccc2o1	esBAF inh 43
O=C(NCC1CCCCC1)c1cccnc1	none
CCCC1CCC(c2ccc(/C(N)=N/O)cc2)CC1 (stereo not given)	PfHsp90 set2 91 (no result: esBAF inh)
COc1ccc(NCC(O)COc2ccc(C(C)(C)C)cc2)cc1 (stereo not given)	none (no result: esBAF inh)
Cc1ccccc1-c1nc(-c2ccc(NC(=O)c3cccs3)cc2)no1	esBAF inh 51
CC(C)(C)c1nnc(NC(=S)Nc2ccccc2)s1	esBAF inh 75.5
O=C(Nc1ccc(F)cc1)C1CC2CCC1C2 (stereo not given)	none (no result: MITF TRPM1 HTS)
C[C@]12CC[C@H]3[C@@H](CCC4=CC(=O)CC[C@@]43C)[C@@H]1CC[C@@H]2C(=O)CO	none
CC(C)(C)c1cc(NC(=O)COC(=O)c2ccc3c(=O)n4c(nc3c2)CCC4)n(-c2ccccc2)n1	none (no result: Wnt bcat act, Vif imaging)
O=C(O)c1ccc(/C=N/N2CCN(c3ccccc3)CC2)cc1	esBAF inh 42
COc1ccccc1CCC(=O)Nc1ccc2c(c1)c(=O)n(C)n2-c1cccs1	Glyco luc inh 34.0 (no result: MITF TRPM1 HTS, PfHsp90 set2)
CCc1cccc(C)c1NC(=S)N(CCN(C)C)Cc1cccs1	none (no result: esBAF inh)
Cc1ccccc1NC(=O)Cc1nc(COC(=O)c2ncc(Cl)c(Cl)c2Cl)cs1	none
NC1CCCCC1N=Cc1c(O)n(CCc2ccc(F)cc2)c(=O)[nH]c1=O (stereo not given)	none (no result: Wnt bcat act)
CCN(CC)C1CCN(C(=O)c2cc(COc3ccccc3SC)on2)C1 (stereo not given)	none
O=C(Cc1c(F)cccc1Cl)Nc1nc2ccccc2s1	none (no result: esBAF inh)
O=C(NN1C(=O)/C(=C\c2ccc(O)c([N+](=O)[O-])c2)SC1=S)c1ccccc1Cl	PfHsp90 set2 104
O=C(c1cc2cc(Cl)ccc2o1)N1CCCCCC1	MITF TRPM1 HTS 130, esBAF inh 65 (no result: PfHsp90 set2)
CC(=O)COC(=O)c1ccc2noc(-c3ccccc3)c2c1	none
O=C(NCC[C@H]1CC[C@H](NC(=O)c2ccc3c(c2)OCO3)[C@@H](CO)O1)Nc1cc(F)ccc1F	none (no result: Wnt bcat act, Glyco luc inh, MITF TRPM1 HTS, Vif imaging, PfHsp90 set2)
O=C(CCNC(=O)c1ccc(Cl)cc1)Nc1ccc(S(=O)(=O)N2CCOCC2)cc1	none (no result: PfHsp90 set2)
CS(=O)(=O)N1N=C(c2ccc(Br)cc2)CC1c1ccc2c(c1)OCO2 (stereo not given)	MITF TRPM1 HTS inconclusive, esBAF inh 54 (no result: Wnt bcat act)
Cc1ccc(C)c(CSc2nnc(-c3ccccn3)n2N)c1	none (no result: MITF TRPM1 HTS)
O=C(Nc1ccc(Cl)cc1Cl)c1csc(-c2cccnc2)n1	esBAF inh 64
CN(c1cccc(NC(=O)Nc2cccc(Cl)c2)c1)S(C)(=O)=O	esBAF inh 54 (no result: MITF TRPM1 HTS)
O=C(CCc1ccccc1)Nc1ccc(NC(=O)c2ccco2)cc1	none
O=C(Nc1cccnc1)c1cc(-c2ccc(Cl)cc2)on1	Wnt bcat act 41, MITF TRPM1 HTS 129
N=c1oc2ccccc2cc1C(=O)Nc1ccc(F)cc1	Wnt bcat act 38
c1ccc(-c2csc(N3CCCCCC3)n2)cc1	esBAF inh 42.8 (no result: Wnt bcat act)
COc1cccc2cc(NC(=O)C3CCCCC3)c(=O)oc12	MITF TRPM1 HTS 110 (no result: Wnt bcat act)
COc1ccc(-c2noc(C3CCCN(C(=O)c4ccccc4)C3)n2)cc1 (stereo not given)	esBAF inh 42.2
NC(=O)C1CCN(C2=C(Cl)C(=O)c3ccccc3C2=O)CC1	Glyco luc inh 78, Vif imaging inconclusive (no result: Wnt bcat act, MITF TRPM1 HTS)
O=S(=O)(c1cccs1)N1CCN(c2ccccc2F)CC1	none
CCOC(=O)c1cc2c(s1)-c1c(C)cccc1OC2	esBAF inh 64.2 (no result: MITF TRPM1 HTS)
O=[N+]([O-])c1ccccc1C=NNC(=S)NN=Cc1ccccc1[N+](=O)[O-]	Glyco luc inh 28 (no result: PfHsp90 set2)
Brc1ccc(-c2cn3ccccc3n2)cc1	Wnt bcat act 49.1
